High-throughput results: PubChem BioAssay, several laboratories
EP2 modulator: modulators of human EP2 prostaglandin E2 receptor | induction, % at 25 µM | EP2-expressing cells, cAMP HTRF FRET, PGE2 co-stimulation | P43116 | 260,000 compounds, 0.83% hits;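 active means compounds whose cAMP rise, as percent of the full-agonist control response, exceeds 60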;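 further: rat C6 glioma line stably carrying human EP2 under a CMV promoter; the protocol text gives 20 µM as final concentration; 100% = response of wells given 1 µM PGE2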
Target sequence (P43116 whole entry, looked up): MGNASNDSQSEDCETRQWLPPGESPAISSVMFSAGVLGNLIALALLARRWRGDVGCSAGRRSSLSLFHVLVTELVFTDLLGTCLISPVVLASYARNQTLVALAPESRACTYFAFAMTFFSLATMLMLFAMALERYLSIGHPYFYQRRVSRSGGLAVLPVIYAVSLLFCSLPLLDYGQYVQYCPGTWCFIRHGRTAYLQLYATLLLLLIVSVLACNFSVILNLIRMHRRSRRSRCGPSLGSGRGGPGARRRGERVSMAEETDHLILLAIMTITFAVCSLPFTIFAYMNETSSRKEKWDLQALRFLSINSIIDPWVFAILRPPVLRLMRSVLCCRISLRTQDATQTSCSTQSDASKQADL
EP2 antag: blocks the human prostaglandin E2 receptor EP2; inhibition, % at 25 µM; C6 glioma cells expressing human EP2, cAMP TR-FRET; cells stimulated with saturating PGE2; P43116; 260,000 compounds, 0.52% hits; AID 1422;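 active means percent inhibition above 40 after rounding to a whole number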;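 further: rat C6 glioma host cells with rolipram phosphodiesterase inhibitor present; the protocol text gives 20 µM as final concentration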
eIF4E-4G inh: inhibitors of eIF4E and eIF4G interaction in translation initiation. TR-FRET eIF4E-eIF4GI(517-606) binding, 2 h. 220,000 compounds, 0.37% hits. inhibition, % at 21.7 µM. AID 782. P63073+Q04637;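 active means inhibition above about 30%, limit read from the data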;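 further: 0% = full FRET control wells and 100% = background wells lacking eIF4GI fragment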
PERK inh: blocks human PERK kinase | Q9NZJ5 | CHO PERK-DD fusion, SEAP luminescence translation reporter | inhibition, % at 5.6 µM | 220,000 compounds, 0.17% hits | AID 1416;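 active means inhibition above the mean inhibition of all tested compounds plus 3 SD, set separately per screening campaign, cut at about 2.9% in these data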;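 further: PERK kinase domain activated by AP20187 dimerizer at 100 nM; 0% = DMSO with dimerizer and 100% = rapamycin at 8.4 µM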
* = called active by the depositor; . = no result shown; ! = repeats disagree; [ ] = remark or other dose. Compounds with a hit are over-represented: about 1.8% of the library has one in this group of screens.

SMILES | EP2 modulator | EP2 antag | eIF4E-4G inh | PERK inh
C=CCN=C(C)C1=C(O)CCC1=O | 12 | 14 | 0 | 2.9*
CCC(C)NC(=O)c1ccc2nc(NC(=O)c3ccc(N)cc3)sc2c1 (centres undefined) | -97 | 14 | . | .
C[C@@H](O)C1NC(=O)[C@H](CCCCN)NC(=O)c2cc([N+](=O)[O-])cc(I)c2NCCC[C@@H](C(N)=O)NC1=O (some centres undefined) | -18 | 18 | 34* | 0
Cc1ccc(C)c(NC(=S)NCCN(C2CCCCC2)C2CCCC2)c1 | -43 | 7 | 97* | 0
COc1cc2nc(-c3ccc(Br)o3)oc(=O)c2cc1OC | 5 | 40* | -5 | 1
Nc1ccc(-c2nn[nH]n2)cc1 | -11 | 7 | . | .
CCOc1ccc(-c2c(=O)n(OCc3ccccc3Br)c3ccccc3[n+]2[O-])c(OCC)c1 | 33 | 18 | -7 | 0
O=C(NC1CCCCC1)C(c1ccco1)N(Cc1cccs1)C(=O)Cn1nnc2ccccc21 (centres undefined) | 61* | 10 | . | 0
CN(c1ccccc1C(=O)N1CCCCC1)S(C)(=O)=O | 8 | 11 | . | .
COc1ccc(/C=N/N2C(=O)CSC2=S)cc1 | -8 | 16 | 7 | -1
N#Cc1c(-c2ccc3c(c2)OCO3)cc(-c2ccccc2)nc1N | 66* | 15 | . | .
O=C(Nc1nnc(-c2ccccc2Cl)o1)c1nc2ccccc2s1 | -61 | 91* | 2 | 1
CC(C)(O)c1nnn(-c2ccccc2)c1C(F)(F)F | 13 | 11 | -1 | 1
CCOC(=O)c1ccc(N=c2ssnc2Cl)cc1 | -48 | 8 | 39* | 0
COC(=O)c1sc(N2C(=O)C(=O)/C(=C(\O)c3ccc(OC)c(C)c3)C2c2cccnc2)nc1C (centres undefined) | 8 | 53* | . | .
CCC(c1nnnn1C1CCCC1)N(CCCO)Cc1cc2cc(C)ccc2[nH]c1=O (centres undefined) | -11 | 7 | . | .
CCC(c1nnnn1C(C)(C)C)N(CCc1ccccc1C)Cc1cc2cc(C)ccc2[nH]c1=O (centres undefined) | 65* | 16 | . | .
CCn1c(SCC(=O)Nc2cccc(F)c2)nnc1-c1ccco1 | -3 | 16 | . | .
COc1ccc(NC(=O)CSc2nc(N)c(C(=O)Nc3ccc(N(C)C)cc3)s2)cc1 | -20 | 6 | -3 | -2
CC(=O)c1cccc(NC(=O)c2ccc(-c3ccccc3[N+](=O)[O-])o2)c1 | -69 | 47* | 1 | 0
COC(=O)c1c(NC(=O)Cc2cccs2)sc(C(=O)Nc2ccccc2C)c1C | -13 | 7 | . | .
CCCN1CCN(C(=O)CCCNC(=O)Cn2cnc3sc(C)c(C)c3c2=O)CC1 | 3 | 10 | 36*[fluorescence artefact?] | 0
CCC(C(=O)OC)n1c(-c2ccccc2)nc2ccccc2c1=O (centres undefined) | 69*! | 7 | 1 | 0
O=C(Nc1ccc(S(=O)(=O)Nc2ncccn2)cc1)c1ccc2ncsc2c1 | 15 | 10 | 51* | 2.9*
Oc1ccc(/C=N/Nc2cccc3cccnc23)c(O)c1 | -16 | 51* | -1 | -1
SMILES | EP2 modulator | EP2 antag | eIF4E-4G inh | PERK inh
COc1cc2ccccc2cc1C1C(C#N)=C(N)Oc2n[nH]c(C)c21 (centres undefined) | 2 | 10 | . | .
Cc1ccc(NC(=O)CN2C(=O)S/C(=C/c3ccc(O)c([N+](=O)[O-])c3)C2=O)cc1C | -15 | 10 | 45* | 0
CCN1/C(=C/C=C/C=C/c2sc3ccccc3[n+]2CC)Sc2ccccc21 | -64 | 50* | -175 | -1
CCC(C)(Nc1n[nH]c(=O)[nH]c1=O)C(=O)O (centres undefined) | 17 | 10 | . | .
Cc1ccc(-n2nnc3c(=O)oc4ccccc4c32)cc1 | -17 | 86* | -5 | 0
Cc1ccc(OCc2nn3c(-c4ccco4)nnc3s2)cc1 | 63* | 6 | 6 | 0
C/C=C\C=C/C(=O)Nc1cccc(C2=NOC3(C2)C[C@@H](C(N)=O)N(C(=O)/C=C/CC)C3)c1 (some centres undefined) | -3 | 9 | 75* | .
Fc1ccc(-c2cc3nc4c(c(N5CCOCC5)n3n2)CCCC4)cc1 | 74*! | 8 | 6 | -1
COc1ccccc1NC(=O)c1sc2ncn(C(C)C(=O)OC(C)C)c(=O)c2c1C (centres undefined) | 1 | 8 | . | .
CCOC(=O)CSc1nc2cc3c(cc2cc1C)OCO3 | 58 | 7 | 3 | 0
COc1ccc(/C=C2/SC(=S)N(c3cccc(O)c3)C2=O)cc1 | -107 | 10 | . | .
O=C(O)c1ccc(-c2ccc(/C=C3\NC(=O)N(Cc4ccc(Cl)cc4)C3=O)o2)cc1 | -13 | 13 | 33* | 1
Cc1ccc(C2CC(=O)C(C=NCCN3CCN(C(=S)Nc4ccccc4)CC3)=C(O)C2)cc1 (centres undefined) | 5 | 3 | 97* | 1
CC(C)CC(=O)N1CCC(N2CCN(c3ccccc3)CC2)CC1 | 37 | 8 | 50* | 1
COc1ccc2c(c1)[n+]([O-])c(/C(C)=N/NC(N)=S)c(C)[n+]2[O-] | 8 | 44* | . | .
OCc1cc(C(O)CNCCCCCCOCCCCc2ccccc2)ccc1O (centres undefined) | 69* | 17 | 0 | 2
